From PubChem BioAssay (NCI)
About 83,000 compounds went through this panel and 20% of them were active in at least one assay; those are over-represented in the sample as a whole.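 Negative percent growth values reflect cell death: -40 means 40% of the cells present at the start died, and -100 means all died.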 Calls of active or inactive are those of the source. The calls were made as follows: active = growth percent below 10; inactive = the rest.

How the values were obtained:
Assay in all cases: NCI-60 one-dose screen, 48 h (100 = growth as untreated, 0 = no growth, -100 = all killed)
HCT-15 colon = conditions: 10 µM unless noted
HT29 colon = conditions: 10 µM unless noted
SNB-19 CNS = conditions: 10 µM unless noted
U251 CNS = conditions: 10 µM unless noted
PC-3 prostate = conditions: 10 µM unless noted
SK-MEL-5 melanoma = conditions: 10 µM unless noted
UACC-62 melanoma = conditions: 10 µM unless noted
LOX IMVI melanoma = conditions: 10 µM
SK-MEL-28 melanoma = conditions: 10 µM unless noted
SK-MEL-2 melanoma = conditions: 10 µM unless noted
EKVX NSCLC = conditions: 10 µM unless noted
SN12C renal = conditions: 10 µM unless noted
UO-31 renal = conditions: 10 µM unless noted
TK-10 renal = conditions: 10 µM unless noted
ACHN renal = conditions: 10 µM unless noted
CAKI-1 renal = conditions: 10 µM unless noted
A498 renal = conditions: 10 µM unless noted
CCRF-CEM leukemia = conditions: 10 µM unless noted
MOLT-4 leukemia = conditions: 10 µM unless noted

Measured: growth

Cn1cc(-c2cc(N)n3nc(-c4c[nH]c5ccccc45)cc3n2)c2cccnc21
inactive: SNB-19 CNS 59.9% | U251 CNS 20% | SK-MEL-5 melanoma 23.1% | SK-MEL-2 melanoma 64.5% | EKVX NSCLC 85.6% | SN12C renal 12.4% | UO-31 renal 12.2% | TK-10 renal 92% | CAKI-1 renal 23.9% | A498 renal 129%
active: HCT-15 colon -10.2% | HT29 colon -38.1% | PC-3 prostate 5.88% | UACC-62 melanoma -84% | LOX IMVI melanoma -85.8% | SK-MEL-28 melanoma -81.6% | ACHN renal 3.49% | CCRF-CEM leukemia -21.5% | MOLT-4 leukemia -29.4%

COc1ccc(-c2nc3cc(C)ccc3n2CC(=O)N=Nc2c(O)[nH]c3ccc(Br)cc23)cc1
active: HCT-15 colon -66.1% | HT29 colon -67.4% | U251 CNS -63.1% | SK-MEL-5 melanoma -45.6% | UACC-62 melanoma -42.8% | LOX IMVI melanoma -81.9% | SK-MEL-28 melanoma -53.8% | EKVX NSCLC -36.5% | SN12C renal -57.8%
inactive: SNB-19 CNS 29.2% | PC-3 prostate 13.9% | SK-MEL-2 melanoma 61.6% | UO-31 renal 53.5% | TK-10 renal 25.6% | ACHN renal 15.5% | CAKI-1 renal 54.6% | A498 renal 136% | CCRF-CEM leukemia 58.8% | MOLT-4 leukemia 23.3%

C=C1CCC2C3(C)COC(c4ccccc4)OC3CCC2(C)C1CC(Sc1ccccc1)C1=CCOC1=O (stereo unspecified)
active: HCT-15 colon 5.46% | LOX IMVI melanoma -98% | CCRF-CEM leukemia -1.92% | MOLT-4 leukemia -14.3%
inactive: HT29 colon 13.8% | SNB-19 CNS 85.5% | U251 CNS 17.5% | PC-3 prostate 29.3% | SK-MEL-5 melanoma 55.2% | UACC-62 melanoma 39.5% | SK-MEL-28 melanoma 82.5% | SK-MEL-2 melanoma 59.4% | EKVX NSCLC 69.3% | SN12C renal 25.7% | UO-31 renal 45.5% | TK-10 renal 106% | ACHN renal 65.1% | CAKI-1 renal 78.4% | A498 renal 140%

Cc1ccc2c(c1)nc(-c1ccccc1)n2CC(=O)N=Nc1c(O)[nH]c2ccc(Br)cc12
inactive: CCRF-CEM leukemia 23.8%
active: HCT-15 colon -79.9% | HT29 colon -67.6% | SNB-19 CNS -30.8% | U251 CNS -74.3% | PC-3 prostate -78% | SK-MEL-5 melanoma -57.3% | UACC-62 melanoma -87.4% | LOX IMVI melanoma -93.6% | SK-MEL-28 melanoma -88.3% | SK-MEL-2 melanoma -40.5% | EKVX NSCLC -77.2% | SN12C renal -72.3% | UO-31 renal -90% | TK-10 renal -10% | ACHN renal -99.9% | CAKI-1 renal -65.4% | A498 renal -37.2% | MOLT-4 leukemia -42.1%

COc1ccc(-c2ccnc(SCc3cc4ccccc4[nH]c3=O)n2)cc1OC
inactive: HCT-15 colon 39.5% | LOX IMVI melanoma 18.8% | SK-MEL-2 melanoma 17.4% | TK-10 renal 22.9% | CCRF-CEM leukemia 106% | MOLT-4 leukemia 74%
active: HT29 colon -80.8% | SNB-19 CNS -7.41% | U251 CNS -13.5% | PC-3 prostate -21.9% | SK-MEL-5 melanoma 1.35% | UACC-62 melanoma 1.83% | SK-MEL-28 melanoma 9.54% | EKVX NSCLC -16.6% | SN12C renal -37.6% | UO-31 renal -73.4% | ACHN renal -76.6% | CAKI-1 renal -67% | A498 renal -18.9%

Cc1ccc(Cc2cnc(NC(=O)c3ccc(/C=C4\SC(=S)N(C)C4=O)cc3)s2)cc1
inactive: HCT-15 colon 18.7% | HT29 colon 23.8% | SNB-19 CNS 53.8% | U251 CNS 62.3% | PC-3 prostate 37.3% | SK-MEL-5 melanoma 19.4% | UACC-62 melanoma 25.1% | LOX IMVI melanoma 34.3% | SK-MEL-28 melanoma 42.1% | SK-MEL-2 melanoma 25.6% | EKVX NSCLC 60% | SN12C renal 30.8% | UO-31 renal 37.7% | TK-10 renal 61.5% | ACHN renal 31.1% | CAKI-1 renal 38.4% | A498 renal 107% | CCRF-CEM leukemia 32.3% | MOLT-4 leukemia 24.1%

COc1ccc(-c2ccnc(SCc3cc4ccccc4[nH]c3=O)n2)cc1
inactive: HCT-15 colon 28.2% | HT29 colon 29.5% | SNB-19 CNS 64% | U251 CNS 64.1% | PC-3 prostate 69.6% | SK-MEL-5 melanoma 59.1% | UACC-62 melanoma 44.8% | LOX IMVI melanoma 49.9% | SK-MEL-28 melanoma 73% | SK-MEL-2 melanoma 67.2% | EKVX NSCLC 69.8% | SN12C renal 49.1% | UO-31 renal 68.4% | TK-10 renal 85.2% | ACHN renal 74.4% | CAKI-1 renal 55.1% | A498 renal 93.2% | CCRF-CEM leukemia 48.1% | MOLT-4 leukemia 11.1%

C=C1CC[C@@H]2[C@]3(C)COC(c4cn[nH]c4-c4cccc(Br)c4)O[C@@H]3CC[C@@]2(C)[C@@H]1C/C=C1/C(=O)OCC1O (stereo partly specified)
inactive: MOLT-4 leukemia 12.2%
active: HCT-15 colon -67.5% | HT29 colon 1.52% | SNB-19 CNS -87.9% | U251 CNS -90.9% | PC-3 prostate -47.9% | SK-MEL-5 melanoma -99.6% | UACC-62 melanoma -83.2% | LOX IMVI melanoma -100% | SK-MEL-28 melanoma -76.7% | SK-MEL-2 melanoma -69.8% | EKVX NSCLC -62.3% | SN12C renal -77.7% | UO-31 renal -100% | TK-10 renal -59.7% | ACHN renal -100% | CAKI-1 renal -39.3% | A498 renal -93.7% | CCRF-CEM leukemia -15.6%

O=C(c1ccc(OCCN2CCOCC2)cc1)C1[C@H](c2ccc(Cl)cc2)[C@@H](c2ccccc2)NC12C(=O)Nc1ccc(Cl)cc12 (stereo partly specified)
inactive: HCT-15 colon 16.2% | SNB-19 CNS 41% | U251 CNS 25.3% | SK-MEL-5 melanoma 51.6% | UACC-62 melanoma 40.1% | SK-MEL-2 melanoma 35% | EKVX NSCLC 23.1% | SN12C renal 13.5% | UO-31 renal 19.1% | TK-10 renal 49.7% | CAKI-1 renal 14.8% | A498 renal 88% | CCRF-CEM leukemia 31%
active: HT29 colon -75.4% | PC-3 prostate 6.16% | LOX IMVI melanoma -45.5% | ACHN renal 9.92% | MOLT-4 leukemia -28.2%

O=c1oc2ccc(Br)cc2cc1C1=CSc2nc3sc4c(c3c(=O)n2N=C1)CCCC4
inactive: HCT-15 colon 95.1% | HT29 colon 108% | U251 CNS 99.3% | PC-3 prostate 76.7% | SK-MEL-5 melanoma 96.9% | UACC-62 melanoma 71.7% | LOX IMVI melanoma 86.4% | SK-MEL-28 melanoma 105% | SK-MEL-2 melanoma 98.6% | EKVX NSCLC 97% | SN12C renal 103% | UO-31 renal 69.8% | TK-10 renal 175% | ACHN renal 99.4% | CAKI-1 renal 96.2% | A498 renal 177% | CCRF-CEM leukemia 84.4% | MOLT-4 leukemia 93.2%

O=C1/C(=C/C2=Cc3ccccc3OC2)SC(=S)N1c1ccccc1F
inactive: HCT-15 colon 107% | HT29 colon 110% | U251 CNS 102% | PC-3 prostate 95.7% | SK-MEL-5 melanoma 105% | UACC-62 melanoma 88.4% | LOX IMVI melanoma 101% | SK-MEL-28 melanoma 105% | SK-MEL-2 melanoma 107% | EKVX NSCLC 98.8% | SN12C renal 103% | UO-31 renal 82.6% | TK-10 renal 105% | ACHN renal 107% | CAKI-1 renal 99.1% | A498 renal 122% | CCRF-CEM leukemia 97.5% | MOLT-4 leukemia 95.2%

CC(=O)c1cc(C(=O)c2ccccc2)n2c1ccc1ccccc12
inactive: HCT-15 colon 104% | HT29 colon 109% | SNB-19 CNS 98% | U251 CNS 106% | PC-3 prostate 81% | SK-MEL-5 melanoma 104% | UACC-62 melanoma 86.9% | LOX IMVI melanoma 96.7% | SK-MEL-28 melanoma 122% | EKVX NSCLC 98.5% | SN12C renal 90.6% | UO-31 renal 55.5% | TK-10 renal 142% | ACHN renal 91.7% | CAKI-1 renal 79.6% | A498 renal 129% | CCRF-CEM leukemia 108% | MOLT-4 leukemia 87.6%

CC1(c2cc3cc(Br)ccc3oc2=O)NC(=O)c2c(/C=C/C(=O)OC3CC4CCC3(C)C4(C)C)cccc2N1 (stereo unspecified)
inactive: HCT-15 colon 82.9% | HT29 colon 88.7% | SNB-19 CNS 72% | U251 CNS 69.8% | PC-3 prostate 36.5% | SK-MEL-5 melanoma 74.5% | LOX IMVI melanoma 84.5% | SK-MEL-28 melanoma 86.5% | SK-MEL-2 melanoma 92.7% | EKVX NSCLC 62.1% | SN12C renal 75.5% | UO-31 renal 59.8% | TK-10 renal 104% | ACHN renal 76.6% | CAKI-1 renal 78.2% | A498 renal 142% | CCRF-CEM leukemia 82.2% | MOLT-4 leukemia 47%

Clc1cccc(N/N=C/c2c[nH]c3ccc(Br)cc23)n1
inactive: HCT-15 colon 22.3% | HT29 colon 23.6% | SNB-19 CNS 20.5% | U251 CNS 17.1% | SK-MEL-5 melanoma 40.3% | SK-MEL-28 melanoma 49.1% | SK-MEL-2 melanoma 27.4% | EKVX NSCLC 33.9% | TK-10 renal 63.9% | ACHN renal 10.6% | CAKI-1 renal 11.7% | A498 renal 79.9%
active: PC-3 prostate 7.77% | LOX IMVI melanoma -60.9% | SN12C renal -1.39% | UO-31 renal 7.66% | CCRF-CEM leukemia -14.8% | MOLT-4 leukemia -20.1%

Cc1ccc([C@H]2C(C(=O)c3ccc(Cl)cc3)C3(N[C@@H]2c2ccccc2)C(=O)Nc2ccccc23)cc1 (stereo partly specified)
inactive: HCT-15 colon 35.6% | HT29 colon 17.8% | U251 CNS 48.6% | SK-MEL-5 melanoma 34.3% | UACC-62 melanoma 13.4% | LOX IMVI melanoma 25.5% | SK-MEL-28 melanoma 32.8% | SK-MEL-2 melanoma 15.6% | EKVX NSCLC 29.6% | UO-31 renal 17.7% | TK-10 renal 40.8% | ACHN renal 22.5% | CAKI-1 renal 32% | A498 renal 75.5% | CCRF-CEM leukemia 14.7%
active: PC-3 prostate 2.35% | SN12C renal 4.19% | MOLT-4 leukemia -26.6%

COc1ccc(-c2ccc(SCC(=O)Nc3ccc(S(N)(=O)=O)cc3Br)nn2)cc1
inactive: HCT-15 colon 84.5% | HT29 colon 95.7% | SNB-19 CNS 23.4% | U251 CNS 52.4% | PC-3 prostate 73.5% | SK-MEL-5 melanoma 94.3% | UACC-62 melanoma 83.2% | LOX IMVI melanoma 98.8% | SK-MEL-2 melanoma 68.9% | EKVX NSCLC 78% | SN12C renal 88.4% | UO-31 renal 88.3% | TK-10 renal 116% | ACHN renal 86.7% | CAKI-1 renal 63.1% | A498 renal 89.8% | CCRF-CEM leukemia 98.7% | MOLT-4 leukemia 93.7%
